# Results reported in PubChem BioAssay (NCI).
# The panel holds about 83,000 compounds, 20% with a hit somewhere; the sample as a whole holds those more often.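 96-well plates, one dose, 48 hours. Percent growth reported; active if below 10.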 A number with no mark means an inactive call. Calls of active or inactive are those of the source.
# Tests used:
# Test in all cases: NCI-60 one-dose screen, 48 h (100 = growth as untreated, 0 = no growth, -100 = all killed)
# Conditions in all cases: 10 µM unless noted
# NCI-H23 lung = tested on: NCI-H23 lung
# NCI-H226 lung = tested on: NCI-H226 lung
# NCI-H322M lung = tested on: NCI-H322M lung
# HOP-62 NSCLC = tested on: HOP-62 NSCLC
# HOP-92 NSCLC = tested on: HOP-92 NSCLC
# NCI-H522 lung = tested on: NCI-H522 lung
# A549/ATCC NSCLC = tested on: A549/ATCC NSCLC
# 786-0 renal = tested on: 786-0 renal
# COLO 205 colon = tested on: COLO 205 colon
# NCI-H460 lung = tested on: NCI-H460 lung
Structure (SMILES),growth (NCI-H23 lung),growth (NCI-H226 lung),growth (NCI-H322M lung),growth (HOP-62 NSCLC),growth (HOP-92 NSCLC),growth (NCI-H522 lung),growth (A549/ATCC NSCLC),growth (786-0 renal),growth (COLO 205 colon),growth (NCI-H460 lung)
CN(C)C(=O)c1cc2cnc(Nc3ccc(-c4csc5c(=O)cc(N6CCOCC6)oc45)cc3)nc2n1C1CCCC1,-10.2% (active),2.17% (active),-29% (active),-30.4% (active),-3.68% (active),-65.1% (active),-36.8% (active),-1.22% (active),-84.3% (active),
CN(C)C(C(N)=O)c1ccc(Cl)cc1 (stereo unspecified),104%,103%,103%,99.6%,71.4%,96.1%,96.6%,96.1%,110%,
COc1cc(NCCN(CC(C)C)C2CCCC2)c2ncccc2c1,81.1%,92%,118%,82.9%,95.9%,78.1%,81.7%,98.1%,101%,
O=C(Nc1ccc(Nc2ncccn2)cc1)NC1C=c2ccccc2=CC1 (stereo unspecified),104%,96.7%,111%,113%,110%,99.3%,93.1%,104%,123%,
CC[C@H](C)[C@@H]1NC(=O)[C@H](Cc2ccc(O)cc2)N(C)C(=O)[C@H](Cc2ccccc2)NC(=O)CN(C)C(=O)[C@@H]2CCCN2C(=O)[C@@H](Cc2ccccc2)N(C)C(=O)[C@H](CC(C)C)NC1=O,-15.1% (active),-8.47% (active),-20.2% (active),0.573% (active),-3.08% (active),0.571% (active),2.11% (active),10.6%,-25.1% (active),
CCCOc1nc(SCCC)nc2c1cnn2-c1ccccc1,93.8%,96.6%,137%,126%,98.2%,3.95% (active),100%,105%,103%,
Clc1ccc(C2CC(c3cccc(Nc4ccncc4)c3)=NN2c2cc(Cl)cc(Cl)c2)cc1 (stereo unspecified),79.6%,88.7%,81.6%,68.5%,71.3%,89.1%,47.6%,-88.5% (active),-58% (active),
O=C1c2ccccc2-c2c1c1c(NCCCO)nc3ccccc3c1n2Cc1ccccc1,35.1%,21.5%,29.6%,-35.5% (active),-33.4% (active),23.3%,16%,-74.3% (active),62%,
C#CC(=O)Nc1cccc(Nc2nc3c(c(NCc4ccccc4)n2)CCCC3)c1,-61.2% (active),-31.4% (active),-56.9% (active),-82.8% (active),-71.7% (active),-60.7% (active),-48.5% (active),-90.3% (active),-68.9% (active),
COc1ccncc1C#Cc1cncc(C(=O)Nc2ccc(CN3CCN(C)CC3)c(C(F)(F)F)c2)c1,28%,3.6% (active),37.3%,38.9%,-2.19% (active),30.9%,36.9%,46.9%,4.09% (active),
COc1ccc(-c2nc(SCC(C)C)nc(N/N=C(/C)c3ccc(OC)c(OC)c3)c2C#N)cc1,89.7%,94.1%,79.7%,86.9%,38.4%,80.8%,99.8%,96.9%,110%,
COc1ccc(-c2nn(Cc3ccccc3)c3c2-c2oncc2CC3)cc1OC,105%,131%,112%,120%,49.4%,98.9%,96.8%,97.8%,136%,
CC(C)Sc1nc(NN)c(C#N)c(-c2ccccc2)n1,100%,100%,91.1%,102%,83.5%,94.7%,102%,97.8%,114%,
O=C1NC(=S)NC(=O)C1=Cc1cccc(C=C2C(=O)NC(=S)NC2=O)c1,102%,98.8%,110%,104%,116%,93.1%,108%,12.2%,113%,
CCCCCCOc1ccc(/C=N/Nc2cc(C)nc3ccc(Br)cc23)cc1,14%,,-73.7% (active),-65.4% (active),34.5%,-61.4% (active),-59.5% (active),-87.7% (active),-51.8% (active),-72% (active)
COc1nc(N)nc(-n2c(-c3ccc(C)cc3)nc3ccccc32)c1NCc1ccc(C)cc1,95.6%,,90.2%,86.5%,78.2%,79.9%,78.4%,90.3%,108%,105%
c1ccc(-c2nnc(Nc3ccc4c(c3)OCCO4)o2)c(NCc2ccncc2)c1,2.75% (active),,40.4%,25.3%,77.7%,-34.5% (active),22.6%,17.1%,-68.8% (active),4.52% (active)
O=c1[nH]nc(-c2ccc(Br)cc2)cc1Cc1ccc(O)cc1,98.5%,,126%,109%,51.8%,89.5%,56.7%,103%,98.8%,103%
C=CCn1c(SCC(=O)Nc2ccc(C(=O)/C=C/c3cc(OC)c(OC)c(OC)c3)cc2)nnc1-c1cc(-c2ccc(S(C)(=O)=O)cc2)nc2ccccc12,85.6%,,93.5%,111%,112%,86.5%,99.4%,93.6%,111%,97.2%
COc1ccc(/C=C/c2n[nH]c3ccc(N4CCOC4=O)cc23)cc1,12.4%,,8.47% (active),-1.37% (active),-8.15% (active),51.3%,1.87% (active),11.3%,-17.4% (active),
COc1cc(C(=O)/C=C/c2c(C)n([O-])c3ccc(Cl)cc3[n+]2=O)cc(OC)c1OC,72%,,102%,82%,-31.2% (active),-77.3% (active),81.5%,61.7%,36.4%,83%
CC1(c2ccccc2)NC(=O)N(CC(=O)Nc2cccc(I)c2)C1=O (stereo unspecified),95.3%,,83.8%,76.7%,60.1%,67.5%,87.6%,95.3%,106%,93.3%
COc1ccc2c(c1)c(CC(=O)NCCOCCOCC(=O)Nc1ccc(OC)c(C(N)=O)c1O)c(C)n2C(=O)c1ccc(Cl)cc1,90.1%,,92.7%,88.8%,91.3%,81.3%,85.7%,73.8%,109%,101%
O=C1CCC(NC(=S)Nc2ccccc2)N1 (stereo unspecified),91.2%,,99.5%,109%,102%,92.8%,101%,105%,120%,115%
C1=C2CNCC3=Cc4ccc5ccccc5c4OC23Oc2c1ccc1ccccc21,52.8%,,98%,43.6%,37.2%,0.285% (active),50.6%,,50.8%,33.5%
COc1ccc(C(=O)c2cc3c(N)c(C(=O)Nc4cccc5ccccc45)sc3nc2C)cc1,30.7%,,51.4%,30.2%,44.5%,-28.8% (active),17.6%,31.6%,-37.7% (active),3.06% (active)
COc1ccc(Cc2nc3cc(OC)c(OC)cc3c(=O)[nH]2)cc1,59.6%,,167%,140%,108%,52.1%,-5.67% (active),86.9%,68.5%,89.4%
